The panel holds about 83,000 compounds, 20% with a hit somewhere; the sample as a whole holds those more often.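 In brief: 96-well plates, 48 h treatment, single concentration, percent growth endpoint.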 A number with no mark means an inactive call. The source made the active and inactive calls. Rule for the calls: active = growth percent below 10; inactive = the rest.
Tests used:
Experiment in all cases: NCI-60 one-dose screen, 48 h (100 = growth as untreated, 0 = no growth, -100 = all killed)
Settings in all cases: 10 µM unless noted
SR leukemia = tested on: SR leukemia
RPMI-8226 leukemia = tested on: RPMI-8226 leukemia
OVCAR-8 ovarian = tested on: OVCAR-8 ovarian
OVCAR-5 ovarian = tested on: OVCAR-5 ovarian
OVCAR-4 ovarian = tested on: OVCAR-4 ovarian
SK-OV-3 ovarian = tested on: SK-OV-3 ovarian
IGROV1 ovarian = tested on: IGROV1 ovarian
OVCAR-3 ovarian = tested on: OVCAR-3 ovarian
HS 578T breast = tested on: HS 578T breast
NCI/ADR-RES ovarian = tested on: NCI/ADR-RES ovarian

| SMILES | growth (SR leukemia) | growth (RPMI-8226 leukemia) | growth (OVCAR-8 ovarian) | growth (OVCAR-5 ovarian) | growth (OVCAR-4 ovarian) | growth (SK-OV-3 ovarian) | growth (IGROV1 ovarian) | growth (OVCAR-3 ovarian) | growth (HS 578T breast) | growth (NCI/ADR-RES ovarian) |
| --- | --- | --- | --- | --- | --- | --- | --- | --- | --- | --- |
| COc1cncc(-c2ccc3ncnc(N4CCc5ccc(Cl)cc54)c3c2)c1 | 3.37% (active) | -21.2% (active) | 39.4% | 30% | 32% | 27.4% | -63.4% (active) | 55.4% | 20.1% | 1.41% (active) |
| CN(CCSSCCN1CCOCC1)C(=O)Oc1cc2c(c3ccccc13)[C@H](CCl)CN2C(=O)c1cc2cc(OCCCN3CCC3)ccc2[nH]1 | -26.2% (active) | -28.5% (active) | -15.7% (active) | -36.7% (active) | -28.7% (active) | -27.7% (active) | -22.1% (active) | -46.7% (active) | -16.8% (active) | -30.4% (active) |
| COc1ccccc1NC(=O)c1ccc(NC(=O)CCl)s1 | 2.06% (active) | -37.4% (active) | -61% (active) | 2.87% (active) | 65.2% | -4.26% (active) | -63.9% (active) | 1.97% (active) | 18.3% | 2.28% (active) |
| COc1cc(C2CC(c3ccc(Cl)cc3)=Nc3c(N)nc(N)nc3N2)ccc1Oc1nc(Nc2ccc(F)cc2)nc(N(C)C)n1 (stereo not given) | -47.5% (active) | 15% | 65% | 96.6% | 29% | 79.3% | 34% | 65% | 54% | 41.4% |
| FC(F)(F)c1cc2c(Cl)ncnc2n1CCC1CCOCC1 | -64.3% (active) | 72.2% | 18.1% | 102% | -16.5% (active) | 50.6% | -90.6% (active) | -75.4% (active) | -42.5% (active) | 69% |
| O=C1CCC(N2C(=O)c3cccc(NCCOCCOCCOCCC(=O)NCCCC(=O)NC(c4ccc5c(c4)OCO5)c4cc(Cl)c5cccnc5c4O)c3C2=O)C(=O)C1 (stereo not given) | 5.36% (active) | 16.1% | 32.7% | 63.8% | 60.2% | 51.1% | 15.8% | 10.9% | 64.6% | 92.4% |
| CC(C)(C)C(=O)C1CC(C#N)=C2C=Cc3c(ccc4ccccc34)N21 (stereo not given) | 94.3% | 75% | 71.2% | 121% | 79.3% | 75% | 92.9% | 96.3% | 30.6% | 81.9% |
| COc1ccc2[nH]c(=O)cc(-n3ncc(C(=O)/C=C/c4cc(OC)c(OC)c(OC)c4)c3C)c2c1 | -11.8% (active) | -45.2% (active) | 14.5% | -26.3% (active) | 36.5% | 6.3% (active) | -0.815% (active) | -34.6% (active) | 57.3% | 7.59% (active) |
| Cc1[nH]nc2ccc3nc(-c4cn[nH]c4C(F)(F)F)c4c(c3c12)CCCC4 | 16.6% | 1.04% (active) | 4.15% (active) | 3.15% (active) | 29.6% | -54.2% (active) | -42.4% (active) | -15% (active) | -28.6% (active) | 19.8% |
| CCN1C(=O)N(CC)C2NNC(Sc3c(C(=O)O)c4ccccc4n(CCC(C)C)c3=O)=NC21 (stereo not given) | 6.32% (active) | 10.3% | 5.92% (active) | 21.4% | 46.5% | 35.8% | 17.3% | -25.4% (active) | -14.6% (active) | -35.4% (active) |
| CCCSc1nnc(-c2sc3nc4ccccc4n3c2C)o1 | 107% | 97.7% | 107% | 111% | 104% | 121% | 107% | 117% | 109% | 98.7% |
| CCCCNc1ccc2c3c(cccc13)C(=O)N(c1cccc(-c3nn(-c4ccccc4)cc3-c3nc4ccccc4s3)c1)C2=O | 95.5% | 95.3% | 107% | 104% | 101% | 126% | 98.4% | 111% | 110% | 98% |
| COc1cccc2nc(Nc3cccc(NC(=O)c4ccc(CN5CCN(C)CC5)c(C(F)(F)F)c4)c3)ccc12 | -36.1% (active) | -40.2% (active) | -65.2% (active) | -98% (active) | -82.9% (active) | -81.9% (active) | -87.1% (active) | -36.6% (active) | -21.1% (active) | -89.7% (active) |

— PubChem BioAssay (NCI)
